Source: PubChem
Most compounds without a hit are left out; they make up all but 3.1% or so of the library.
PLK1 PBD block = PLK1 (human) polo-box domain binding inhibition. P53350. Plk1 PBD binding of FITC phosphopeptide, fluorescence polarization. Potency, µM, hits mostly inhibitors. 360,000 compounds, 2.8% hits; note: series mostly up to about 57 µM; nearly all actives have a fitted effect of over 65% in size
Target sequence (P53350 whole entry, looked up, the tested form may be a part): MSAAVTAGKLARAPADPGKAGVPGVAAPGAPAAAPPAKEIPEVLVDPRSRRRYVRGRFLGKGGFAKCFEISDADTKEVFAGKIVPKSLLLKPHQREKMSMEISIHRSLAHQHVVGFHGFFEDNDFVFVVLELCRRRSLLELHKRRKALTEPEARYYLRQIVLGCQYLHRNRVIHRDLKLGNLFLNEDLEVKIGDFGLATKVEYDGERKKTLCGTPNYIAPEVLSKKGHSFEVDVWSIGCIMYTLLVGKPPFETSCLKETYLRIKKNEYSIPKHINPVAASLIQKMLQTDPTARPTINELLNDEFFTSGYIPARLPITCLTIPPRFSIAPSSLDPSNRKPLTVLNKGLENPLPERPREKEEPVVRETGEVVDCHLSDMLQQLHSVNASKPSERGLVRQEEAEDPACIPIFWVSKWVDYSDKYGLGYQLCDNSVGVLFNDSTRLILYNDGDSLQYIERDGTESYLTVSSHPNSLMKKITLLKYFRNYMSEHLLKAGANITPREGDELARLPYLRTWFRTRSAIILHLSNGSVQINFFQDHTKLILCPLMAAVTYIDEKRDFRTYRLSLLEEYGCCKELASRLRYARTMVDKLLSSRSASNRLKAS
Vif-APOBEC3F blk = Vif-A3F binding inhibition. Potency, µM (top dose mostly 46.1 µM). 390,000 compounds, 0.2% hits. HeLa A3F-eYFP + Vif (tagged APOBEC3F with the HIV-1 protein that degrades it), YFP fluorescence increase. AID 602313; note: nearly all actives have a fitted effect of over 65% in size
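HeLa cells stably expressing A3F-eYFP plus Vif, plated and incubated overnight at 37 deg C, then exposed to compounds overnight at 37 deg C. Blocked degradation read as raised yellow fluorescence (Ex 488/Em 500-530).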
TSHR antagonist = human thyrotropin receptor antagonism; P16473; TSHR-expressing cells, TSH-stimulated cAMP HTRF, 2 h; stronger effect = lower value; activity change, negative = inhibition, % at 11.5 µM; 330,000 compounds, 0.2% hits;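 active = activity change below a set negative limit, meaning inhibition stronger than a set level, cut at about -70% in these data; inconclusive = activity change between two set negative limits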
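Competitive HTRF cAMP read-out (cryptate anti-cAMP antibody, cAMP-d2; 30 min, room temperature) in freshly harvested TSHR cells. Compounds added before TSH at EC80 (4nM final), followed by 2 hours' incubation at 37 deg C.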
VDR inhibitor = blocks the human vitamin D receptor; P11473; VDR-SRC2-3 peptide fluorescence polarization, 2 h; Potency, µM, most hits filed as inhibitors; 400,000 compounds, 0.93% hits; AID 504847
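Compounds are added to VDR with labelled SRC2-3 coactivator peptide and held 2 h at room temperature. Inhibition of the VDR–peptide interaction is then read as a change in fluorescence polarization.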
Vif-APOBEC3G blk = blocks the Vif interaction with human APOBEC3G; Q9HC16; Potency, µM (series often up to 46.1 µM), actives largely listed as inhibitors; 410,000 compounds, 0.076% hits; HeLa A3G-eYFP + Vif (tagged APOBEC3G with the HIV-1 protein that degrades it), YFP fluorescence, overnight; note: nearly all actives have a fitted effect of over 60% in size
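HeLa cells stably expressing Vif and C-terminally eYFP-tagged A3G, seeded overnight at 37 deg C, then exposed to compound by pintool overnight at 37 deg C. Rise in yellow fluorescence (Ex 488/Em 500-530, Acumen) marks blocked Vif-driven A3G degradation.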
Of the large screens only hits and unclear results are named; the others gave an inactive call. Unless noted, calls come from the whole dose curve; as a rule, active = well fitted curve in the direction sought with a large enough effect; inconclusive = small, poorly fitted or top-dose-only effect, or another doubt; inactive = no such curve, though single readings can be large; an effect the other way counts as inactive or inconclusive.

COc1cc2c(NC3CCN(C(C)C)CC3)nc(N3CCCN(C)CC3)nc2cc1OCCCN1CCCC1	none (no result: PLK1 PBD block, Vif-APOBEC3F blk, TSHR antagonist, VDR inhibitor)
Cc1ccnc(SCc2ccc(C(=O)O)cc2)n1	PLK1 PBD block 11.9µM
CC(C)C[C@H](NC(=O)[C@H](CC(C)C)NC(=O)[C@@H](Cc1c[nH]c2ccccc12)NC(=O)[C@H](Cc1ccccc1)NC(=O)[C@@H](Cc1c[nH]c2ccccc12)NC(=O)[C@H](CCC(N)=O)NC(=O)[C@H](CCC(N)=O)NC(=O)[C@@H]1CCCN1C(=O)[C@H](CCCCN)NC(=O)[C@@H]1CCCN1C(=O)[C@@H](CCCNC(=N)N)NC(=O)[C@@H]1CCCN1C(=O)CNC(=O)[C@H](CC(C)C)NC(=O)[C@H](CC(C)C)NC(=O)[C@H](Cc1ccc(O)cc1)NC(=O)CNC(=O)[C@H](C)NC(=O)[C@H](CO)NC(=O)[C@H](CC(N)=O)NC(=O)[C@H](CC(C)C)NC(=O)[C@@H](NC(=O)[C@H](Cc1c[nH]c2ccccc12)NC(=O)CN)[C@@H](C)O)C(N)=O	none (no result: PLK1 PBD block, Vif-APOBEC3F blk, TSHR antagonist, Vif-APOBEC3G blk)
Cc1ccc2c(c1)sc(C)[n+]2CCCS(=O)(=O)[O-]	VDR inhibitor 28.2µM
CC(=O)Oc1ccc(C(=O)COC(=O)CNC(=O)COc2ccccc2C)cc1	none (no result: PLK1 PBD block, Vif-APOBEC3F blk, TSHR antagonist)
Cc1cc(Br)ccc1OCCCCNC(C)(C)C	PLK1 PBD block 27µM, VDR inhibitor inconclusive (no result: Vif-APOBEC3F blk)
O=C(O)CN1C(=O)/C(=C\c2ccccc2OCc2ccc(Cl)cc2)SC1=S	PLK1 PBD block 30µM, VDR inhibitor inconclusive
O=C(NC(NNc1ccc([N+](=O)[O-])cc1)(C(F)(F)F)C(F)(F)F)c1ccc(Cl)cc1	VDR inhibitor 79µM
O=[N+]([O-])c1ccc(/C=C/c2cc(Cl)nc3ccccc23)cc1	none (no result: PLK1 PBD block, Vif-APOBEC3F blk, TSHR antagonist, VDR inhibitor)
O=c1c2ccccc2n2c(=S)[nH]nc2n1-c1ccccc1	PLK1 PBD block 21.2µM
CC(C)CSc1nc2c(c(=O)[nH]c(=O)n2C)n1CC(O)COc1cccc2ccccc12 (stereo not drawn)	PLK1 PBD block 11µM, VDR inhibitor inconclusive
Cc1ccc(NC(=O)Cn2cc(C(=O)c3ccco3)c3ccccc32)cc1	none (no result: PLK1 PBD block, TSHR antagonist)
COc1ccc(C(=O)Nn2c(CCC(=O)O)ccc2-c2ccc(C)cc2)cc1OC	PLK1 PBD block 21µM
O=c1c2nc(Br)n([C@@H]3O[C@@H]4CO[P@@](O)(=S)O[C@H]4[C@H]3O)c2nc2[nH]c(-c3ccccc3)cn12	none (no result: PLK1 PBD block, Vif-APOBEC3F blk, TSHR antagonist, Vif-APOBEC3G blk)
Cn1cnc([N+](=O)[O-])c1Oc1ccccc1	none
CCCC(=O)Nc1cc2nn(-c3ccc(OC)cc3)nc2cc1C	none (no result: PLK1 PBD block, TSHR antagonist)
Cn1c(SCC(=O)NCc2cccs2)nnc1-c1ccc(O)cc1	PLK1 PBD block 23.8µM, VDR inhibitor inconclusive
O=C(O)CCN1C(=O)/C(=C\c2cccc(Oc3ccccc3)c2)SC1=S	PLK1 PBD block 17µM, VDR inhibitor 35µM
O=c1[nH]/c(=C/c2ccc3c(c2)OCO3)c(=O)[nH]/c1=C\c1ccc2c(c1)OCO2	none (no result: PLK1 PBD block, Vif-APOBEC3F blk, TSHR antagonist, VDR inhibitor)
Cc1cc(NC(=O)CSc2nc3c(C)cccc3cc2C#N)no1	Vif-APOBEC3F blk 11.2µM, Vif-APOBEC3G blk inconclusive
O=C(Nc1nnc(Cc2ccccc2)s1)C1CCN(C(=O)c2ccco2)CC1	PLK1 PBD block 27µM
CC(=O)N1CCCC1c1nc2ccccc2n1Cc1cccc(Cl)c1 (stereo not drawn)	none (no result: PLK1 PBD block, TSHR antagonist)
COCCCNC(=S)Nc1cccc2ncccc12	PLK1 PBD block 27µM
Cn1c(CCC(=O)O)nc2cc(S(=O)(=O)N3CCCCC3)ccc21	PLK1 PBD block 27µM, VDR inhibitor inconclusive
COC(=O)C1=C(C)N(Cc2ccc(C)cc2)C(=O)/C1=C\c1cc(OC)c(OC)c(OC)c1	Vif-APOBEC3F blk inconclusive, VDR inhibitor 50µM
N#Cc1c(SC(C(=O)O)c2ccccc2)nc2c(c1-c1cccs1)CCCC2 (stereo not drawn)	PLK1 PBD block 30µM
COC(=O)[C@H]1O[C@@H](c2cc(OC)c(C)c(OC)c2OCc2ccccc2)[C@H](C)[C@H]2O[C@@]12C	none (no result: PLK1 PBD block, Vif-APOBEC3F blk, TSHR antagonist, Vif-APOBEC3G blk)
Nc1nc(SCc2ccccc2Cl)ns1	PLK1 PBD block 29.9µM
Cc1cc2cc(C=C(C#N)C#N)c(Cl)nc2cc1C	PLK1 PBD block inconclusive, Vif-APOBEC3F blk inconclusive, VDR inhibitor 50µM, Vif-APOBEC3G blk inconclusive
COC(=O)c1ccc(NC(=O)NCCn2nnc3cc(S(=O)(=O)N(C)C)ccc32)cc1	none (no result: PLK1 PBD block, TSHR antagonist)
O=[N+]([O-])c1cccc(/C=N/n2c(COc3ccccc3)n[nH]c2=S)c1	PLK1 PBD block inconclusive
CC(=O)Nc1ccc(OC(C)=O)cc1	none (no result: PLK1 PBD block, Vif-APOBEC3F blk, TSHR antagonist, Vif-APOBEC3G blk)
O=C(O)c1ccccc1/C=N/Nc1ccc(S(=O)(=O)N2CCOCC2)cc1[N+](=O)[O-]	Vif-APOBEC3G blk 6.31µM
C/C(=N\NC(=O)c1ccncc1)c1ccc(N(C)C)cc1	PLK1 PBD block 27µM
C=C(C(=O)c1ccccc1)C(c1ccccc1)C(C)C(=O)c1ccccc1 (stereo not drawn)	none
COc1cc2c(cc1NC(=O)Cc1ccc(C)cc1)oc1ccccc12	PLK1 PBD block inconclusive
O=C(O)c1nn(-c2ccccc2)ccc1=O	PLK1 PBD block 12µM
CCOC(=O)c1sc(=S)n(C)c1NC(=O)c1ccccc1C	PLK1 PBD block 5.97µM, VDR inhibitor inconclusive
Cc1ccc(S(=O)(=O)NC(=O)c2ccccc2F)cc1	none
Cc1cc(NC(=O)CSc2nnnn2-c2ccc(C(C)C)cc2)no1	PLK1 PBD block 26.7µM
CCCS(=O)(=O)c1nc(S(=O)(=O)c2ccc(C)cc2)c(N(C)Cc2ccccc2)s1	none (no result: PLK1 PBD block, TSHR antagonist)
Cc1ccc(NC(=S)NNC(=S)Nc2ccc(C)cc2C)cc1	PLK1 PBD block 10.6µM, VDR inhibitor 44.7µM, Vif-APOBEC3G blk inconclusive
CCC(CO)[n+]1c(C)cc(/C=C2\Sc3ccccc3N2Cc2ccccc2)cc1C (stereo not drawn)	Vif-APOBEC3F blk 11µM, Vif-APOBEC3G blk 13µM
Cc1ccc(C(=O)N(CCC2=CCCCC2)c2c(N)n(Cc3ccccc3)c(=O)[nH]c2=O)o1	none
CCc1ccc(CCN2C(=O)c3ccccc3C2=O)nc1	none
Cc1ccc(NC(=O)Cn2nc(-c3ccc(Cl)cc3)c3ccccc3c2=O)cc1	none (no result: PLK1 PBD block, Vif-APOBEC3F blk, TSHR antagonist, Vif-APOBEC3G blk)
Cc1ccc(NC(=S)N2CCN(C)CC2)c(C)c1	none
